PubChem BioAssay (Tox21)
Several values for one entry are separate records, joined by “and”; a condition that tells them apart may be missing. Equal values may be shown once. Results filed as inconclusive are left out. Where a call stands in place of a potency, no number is given. Some structures have more than one record in an assay (separate samples or runs), and their calls can disagree. Activity calls are given as the source filed them. Unless noted, calls follow the shape of the full dose curve.

Assay: qHTS assay to identify small molecule agonists of the endoplasmic reticulum stress response signaling pathway (AID 1159516; active = well fitted activation curve with a large enough effect in the signal ratio in the repeat runs, not every such curve was filed as active; the % refers to the signal ratio)
Conditions: ESRE-bla HeLa, ER stress beta-lactamase reporter, 5 h; series mostly up to 61 µM
Method in brief: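 Fluorescence at 460 and 530 nm (405 nm excitation) reports beta-lactamase from an ER stress response element in HeLa cells treated 5 hr at 37 C.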

SMILES	outcome
CC(C)CC(=O)CC(C)CC(C)C (stereo unspecified)	inactive
O=C(O)CCCCCCCCC(=O)O	inactive
CN(C)c1ccc(O)c2c1C[C@H]1C[C@H]3[C@H](N(C)C)C(=O)C(C(N)=O)=C(O)[C@@]3(O)C(=O)C1=C2O	inactive
NC(=S)NNC(N)=S	inactive
c1ccc(Oc2ccccc2)cc1	inactive
CCCCCCCCCCN	inactive
O=[N+]([O-])c1ccc2nc[nH]c2c1	inactive
C[Si]1(C)O[Si](C)(C)O[Si](C)(C)O[Si](C)(C)O1	inactive
CC(C)c1cccc(C(C)C)c1	inactive
O=C1c2ccccc2CCc2ccccc21	inactive
CC(C)=CCl	inactive
C=CC[N+](C)(C)CC=C	inactive
COc1ccc([N+](=O)[O-])cc1N	inactive
O=C(O)c1ccc(C(=O)O)c(C(=O)O)c1	inactive
NCCCCCCN	inactive
NCCNCCN	inactive
CCCCCC(=O)O	inactive
CC(C)(C)c1cc(Cc2cc(C(C)(C)C)c(O)c(C(C)(C)C)c2)cc(C(C)(C)C)c1O	inactive
COC(=O)CCCC(=O)OC	inactive

SMILES	outcome
CN(C)c1ccc(Cc2ccc(N(C)C)cc2)cc1	inactive
CC(C)OP(=O)(CP(=O)(OC(C)C)OC(C)C)OC(C)C	inactive
COC(=O)c1cccnc1	inactive
CCOC(=O)n1ccn(C)c1=S	inactive
Cc1ccc(S(=O)(=O)N=C=O)cc1	inactive
CC(CCl)OP(=O)(OC(C)CCl)OC(C)CCl (stereo unspecified)	inactive
CC(C)CCCCCCCOC(=O)CCCCC(=O)OCCCCCCCC(C)C	inactive
CC(=O)c1ccc(O)cc1	inactive
C=C(C)CNCC	inactive
CCCCC(C=O)CC (stereo unspecified)	inactive
C=C(C)C(=O)OCC(C)C	inactive
CCNc1ccccc1	inactive
O=C(O)/C=C/C(=O)O	inactive
CC(=O)OCc1ccco1	inactive
O=C(O)c1cc2ccccc2cc1O	inactive
CCNc1cccc(C)c1	inactive
COc1ccc(OC)cc1	inactive
N#Cc1ccccc1	inactive

Assay: qHTS assay to identify small molecule agonists of the endoplasmic reticulum stress response signaling pathway - cell viability counter screen (AID 1159517); also: nearly all actives have a fitted effect of over 50% in size; also: potency is read from the fitted curve at half-maximal effect
Conditions: ESRE-bla HeLa viability, CellTiter-Glo luminescence, 5 h; series mostly up to 61 µM
Method in brief: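 ESRE-bla HeLa cells (1,500/well) were plated overnight at 37 C and exposed to compounds for 5 hr. After the 2 hr beta-lactamase substrate read, CellTiter-Glo went into the same wells, and luminescence was read after 30 min at room temperature.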

SMILES	Potency
CC(C)CC(=O)CC(C)CC(C)C (stereo unspecified)	inactive
O=C(O)CCCCCCCCC(=O)O	inactive
CN(C)c1ccc(O)c2c1C[C@H]1C[C@H]3[C@H](N(C)C)C(=O)C(C(N)=O)=C(O)[C@@]3(O)C(=O)C1=C2O	inactive
NC(=S)NNC(N)=S	inactive
c1ccc(Oc2ccccc2)cc1	inactive
CCCCCCCCCCN	inactive and 21.9 µM (active)
O=[N+]([O-])c1ccc2nc[nH]c2c1	inactive
C[Si]1(C)O[Si](C)(C)O[Si](C)(C)O[Si](C)(C)O1	inactive
CC(C)c1cccc(C(C)C)c1	inactive
O=C1c2ccccc2CCc2ccccc21	inactive
CC(C)=CCl	inactive
C=CC[N+](C)(C)CC=C	inactive
COc1ccc([N+](=O)[O-])cc1N	inactive
O=C(O)c1ccc(C(=O)O)c(C(=O)O)c1	inactive
NCCCCCCN	inactive
NCCNCCN	inactive
CCCCCC(=O)O	inactive
CC(C)(C)c1cc(Cc2cc(C(C)(C)C)c(O)c(C(C)(C)C)c2)cc(C(C)(C)C)c1O	inactive
COC(=O)CCCC(=O)OC	inactive

SMILES	Potency
CN(C)c1ccc(Cc2ccc(N(C)C)cc2)cc1	inactive
CC(C)OP(=O)(CP(=O)(OC(C)C)OC(C)C)OC(C)C	inactive
COC(=O)c1cccnc1	inactive
CCOC(=O)n1ccn(C)c1=S	inactive
Cc1ccc(S(=O)(=O)N=C=O)cc1	inactive
CC(CCl)OP(=O)(OC(C)CCl)OC(C)CCl (stereo unspecified)	inactive
CC(C)CCCCCCCOC(=O)CCCCC(=O)OCCCCCCCC(C)C	inactive
CC(=O)c1ccc(O)cc1	inactive
C=C(C)CNCC	inactive
CCCCC(C=O)CC (stereo unspecified)	inactive
C=C(C)C(=O)OCC(C)C	inactive
CCNc1ccccc1	inactive
O=C(O)/C=C/C(=O)O	inactive
CC(=O)OCc1ccco1	inactive
O=C(O)c1cc2ccccc2cc1O	inactive
CCNc1cccc(C)c1	inactive
COc1ccc(OC)cc1	inactive
N#Cc1ccccc1	inactive

Assay: qHTS assay to identify small molecule antagonists of the retinoid-related orphan receptor gamma (ROR-gamma) signaling pathway - cell viability counter screen (AID 1159520; active = well fitted cell-killing curve with a large enough effect in the repeat runs; also: nearly all actives have a fitted effect of over 50% in size)
Conditions: Tet-on RORgamma CHO cells viability, ATP luminescence, 16 h; series mostly up to 92.4 µM
Method in brief: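 Cytotoxicity was read from cellular ATP (CellTiter-Glo luminescence) after 16 hr at 37 C with 1 uM doxycycline induction. The inducer was added 2 hr after compound transfer to Tet-on ROR gamma CHO cells.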

SMILES	outcome
CC(C)CC(=O)CC(C)CC(C)C (stereo unspecified)	inactive
O=C(O)CCCCCCCCC(=O)O	inactive
CN(C)c1ccc(O)c2c1C[C@H]1C[C@H]3[C@H](N(C)C)C(=O)C(C(N)=O)=C(O)[C@@]3(O)C(=O)C1=C2O	inactive
NC(=S)NNC(N)=S	inactive
c1ccc(Oc2ccccc2)cc1	inactive
CCCCCCCCCCN	inactive
O=[N+]([O-])c1ccc2nc[nH]c2c1	inactive
C[Si]1(C)O[Si](C)(C)O[Si](C)(C)O[Si](C)(C)O1	inactive
CC(C)c1cccc(C(C)C)c1	inactive
O=C1c2ccccc2CCc2ccccc21	inactive
CC(C)=CCl	inactive
C=CC[N+](C)(C)CC=C	inactive
COc1ccc([N+](=O)[O-])cc1N	inactive
O=C(O)c1ccc(C(=O)O)c(C(=O)O)c1	inactive
NCCCCCCN	inactive
NCCNCCN	inactive
CCCCCC(=O)O	inactive
CC(C)(C)c1cc(Cc2cc(C(C)(C)C)c(O)c(C(C)(C)C)c2)cc(C(C)(C)C)c1O	inactive
COC(=O)CCCC(=O)OC	inactive

SMILES	outcome
CN(C)c1ccc(Cc2ccc(N(C)C)cc2)cc1	inactive
CC(C)OP(=O)(CP(=O)(OC(C)C)OC(C)C)OC(C)C	inactive
COC(=O)c1cccnc1	inactive
CCOC(=O)n1ccn(C)c1=S	inactive
Cc1ccc(S(=O)(=O)N=C=O)cc1	inactive
CC(CCl)OP(=O)(OC(C)CCl)OC(C)CCl (stereo unspecified)	inactive
CC(C)CCCCCCCOC(=O)CCCCC(=O)OCCCCCCCC(C)C	inactive
CC(=O)c1ccc(O)cc1	inactive
C=C(C)CNCC	inactive
CCCCC(C=O)CC (stereo unspecified)	inactive
C=C(C)C(=O)OCC(C)C	inactive
CCNc1ccccc1	inactive
O=C(O)/C=C/C(=O)O	inactive
CC(=O)OCc1ccco1	inactive
O=C(O)c1cc2ccccc2cc1O	inactive
CCNc1cccc(C)c1	inactive
COc1ccc(OC)cc1	inactive
N#Cc1ccccc1	inactive
